Screening results from PubChem BioAssay.
Rows were chosen to be rich in hits. Some 2.9% of all compounds tested hit in one or more screens of this group.
H9c2 protect: protects H9c2 cardiomyocytes from peroxide injury. protection from H2O2 cell death, % at 20 µM. AID 588492. hit rate 0.63% among 360,000. H2O2 injury protection, ATPLite, 2 h;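 active means compounds giving at least 50% protection of heart cells from peroxide-induced death in the single-dose screen, raw or plate-pattern-corrected value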;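 further: 0% = DMSO wells with peroxide and 100% = DMSO wells without peroxide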
H9c2 TAG inh: triacylglycerol accumulation inhibition. hit rate 0.66% among 230,000. inhibition, % at 12.5 µM. H9c2 cells, Nile Red lipid (TAG) fluorescence; cells loaded with 200 µM oleic acid;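 active means pattern-corrected inhibition of lipid staining of at least 50% with the nuclear-stain viability signal not falling by more than 50%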;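 further: 0% = DMSO wells and 100% = triacsin C control wells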
PfGluPho inh: PfG6PD (Plasmodium falciparum) enzyme inhibition. PfGluPho enzyme, NADPH resazurin-diaphorase fluorescence. inhibition, % at 20 µM. hit rate 0.78% among 350,000. AID 504690;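 active means inhibition reaching at least a set limit at 20 µM in the primary screen, cut at about 59% in these data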;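 further: 0% = DMSO wells with substrate and 100% = DMSO wells lacking glucose-6-phosphate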
APOBEC3G inh: APOBEC3G (human) deaminase inhibition. Q9HC16. recombinant A3G, ssDNA deamination FAM/TAMRA fluorescence. inhibition, % at 20 µM. hit rate 0.28% among 330,000. AID 493012;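 active means inhibition of at least 40% at 20 µM, with no more than 30% in the related APOBEC3A deaminase screen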;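 further: plate controls were DMSO wells with A3G for no effect and wells lacking A3G enzyme for full effect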
Target sequence (Q9HC16 whole entry, looked up): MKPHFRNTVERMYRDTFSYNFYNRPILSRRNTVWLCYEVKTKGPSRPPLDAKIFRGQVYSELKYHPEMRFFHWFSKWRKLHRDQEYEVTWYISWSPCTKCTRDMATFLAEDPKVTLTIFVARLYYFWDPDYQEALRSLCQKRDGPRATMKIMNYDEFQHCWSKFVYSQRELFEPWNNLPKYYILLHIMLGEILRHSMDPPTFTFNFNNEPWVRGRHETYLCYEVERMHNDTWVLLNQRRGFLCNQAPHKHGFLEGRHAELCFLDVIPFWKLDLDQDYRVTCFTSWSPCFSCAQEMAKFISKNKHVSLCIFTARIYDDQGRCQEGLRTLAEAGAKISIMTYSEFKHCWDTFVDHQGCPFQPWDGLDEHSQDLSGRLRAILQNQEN
NadD block: blocks S. aureus nicotinate mononucleotide adenylyltransferase | purified NadD enzyme, colorimetric absorbance read-out | inhibition, % at 20 µM | AID 602399 | hit rate 0.78% among 360,000; in the data active means inhibition above about 26%
APOBEC3A inh: human APOBEC3A DNA deaminase inhibition; inhibition, % at 20 µM; recombinant A3A, FAM/TAMRA ssDNA deamination fluorescence; hit rate 0.41% among 330,000;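 active means at least 40% inhibition at 20 µM here, with at most 30% in a related deaminase screen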;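 further: plate controls were A3A with DMSO for no effect and wells lacking A3A enzyme for full effect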
Target sequence (P31941 whole entry, looked up): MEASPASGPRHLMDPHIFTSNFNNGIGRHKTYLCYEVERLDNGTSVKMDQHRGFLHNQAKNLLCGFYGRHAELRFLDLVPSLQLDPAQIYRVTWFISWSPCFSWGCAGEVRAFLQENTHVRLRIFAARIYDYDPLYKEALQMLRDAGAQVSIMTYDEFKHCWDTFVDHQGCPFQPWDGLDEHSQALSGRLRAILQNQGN
A3A conf: APOBEC3A (human) deaminase inhibition, confirmed | shares compounds with APOBEC3A inh | recombinant A3A, ssDNA deaminase UDG fluorescence assay | inhibition, % at 20 µM | hit rate 63% among 1,400 | AID 493151;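 active means inhibition reaching a set limit, 80% of the first screen's cutoff, at 20 µM in any replicate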;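 further: plate controls were DMSO wells with A3A for no effect and wells lacking A3A enzyme for full effect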
UDG ctr A3A: inhibits UDG, flagging false APOBEC3A inhibitors; shares compounds with APOBEC3A inh; UDG counterscreen, FAM/TAMRA uracil oligo fluorescence; inhibition, % at 20 µM; 1,000 tested, under 10 active; AID 504714; call rule not given here
* = called active by the depositor; . = not tested or not shown.

SMILES	H9c2 protect	H9c2 TAG inh	PfGluPho inh	APOBEC3G inh	NadD block	APOBEC3A inh	A3A conf	UDG ctr A3A
COc1cc(CCC(=O)OCC(=O)Nc2sccc2C(N)=O)cc(OC)c1OC	-19.1	-43.3	-1.9	-7.8	-5.4	5.8	.	.
Cc1ccc(NC(=O)c2cc([N+](=O)[O-])ccc2N2CCOCC2)cc1S(=O)(=O)N1CCOCC1	1.8	1.2	10.9	5.0	-0.5	42.4*	2.2	.
COc1cccc(OC)c1NC(=O)c1nc2c(nnn2Cc2ccccc2Cl)c(=O)[nH]1	-13.9	-9.4	-5.1	-2.6	14.9	-2.6	.	.
Cc1ccc2c(c1)CCCN2C(=O)c1cc(C)on1	1.3	-6.6	-10.4	-7.0	-5.6	-1.5	.	.
CCN1CCN(c2ccc(S(=O)(=O)N3CCCCC3)cc2NC(=O)c2ccccc2)CC1	4.8	13.1	-3.7	6.6	-1.6	45.6*	23.1*	2.0
CCOc1ccc(OC(=O)c2cccc(S(=O)(=O)N3CCN(C)CC3)c2)cc1	-5.2	6.8	13.9	6.1	0.7	59.7*	17.9	.
CCOC(=O)C1CCN(C(=O)Cc2cccc3ccccc23)CC1	-1.5	.	-9.0	6.3	6.3	40.2*	57.7*	0.8
COc1cc(C#Cc2c(-c3cncn3C)n(C)c3ccc(-c4ccc(CN5CCOCC5)cc4)cc23)cc(OC)c1	19.4	4.6	11.9	-0.6	20.4	6.7	.	.
CNC(=O)CN(C1CCCCC1)S(=O)(=O)c1ccc(OC)c(Cl)c1	-6.9	-12.4	-0.5	17.3	-0.5	44.1*	14.9	.
Cc1cc(Cl)ccc1OCC(=O)N[C@@H](Cc1ccccc1)c1nc2ccccc2[nH]1	-4.6	.	-4.4	14.8	25.6	42.1*	24.2	.
CCCC(=O)Nc1nnc(SCC(=O)Nc2nc(C)cs2)s1	-2.6	6.5	-14.7	-3.8	2.1	0.4	.	.
COCCN(CC(=O)Nc1cccc(C)c1C)C(=O)c1cc2c(s1)CCC2	-7.9	-10.7	5.0	5.5	1.5	25.9	.	.
Cc1ccc(CCC(=O)Nc2ccc(N(C)C)cc2)o1	1.9	.	47.4	-6.1	-3.1	-6.1	.	.
CC(=O)c1ccc(OCCCC(=O)Nc2cc(S(=O)(=O)N3CCCCC3)ccc2C)cc1	-4.4	-29.5	-7.3	4.6	2.6	40.1*	9.4	.
CC[n+]1c(C)n(C)c2cc(S(=O)(=O)N(C)C)ccc21	1.6	11.1	3.0	18.6	18.9	81.5*	77.4*	-2.0
COc1ccccc1CCNS(=O)(=O)c1cc2c3c(c1)CCN3C(=O)CC2	-5.3	-4.5	-4.2	-7.9	5.0	-0.7	.	.
O=C(Nc1ccc(Cl)cc1)c1ccc2c(=O)n3c(nc2c1)CCCCC3	-17.2	-3.0	5.4	11.4	1.0	51.8*	-3.8	.
N=c1ncn(C2OC(CO)C(O)C2O)c2nc(Br)[nH]c12 (stereo not drawn)	1.1	0.8	10.1	.	-2.7	.	.	.
CN(CC(=O)Nc1ccccc1Br)C(=O)c1cc([N+](=O)[O-])ccc1N1CCOCC1	-3.3	-5.3	-14.6	6.8	2.0	41.6*	-0.8	.
CCOC(=O)c1cc(-c2ccccc2)sc1NC(=O)C(C)C	-5.7	.	14.9	-7.8	2.1	-4.8	.	.
O=C(CNC(=O)c1ccc(Cl)cc1Cl)OCCOc1ccccc1F	8.4	22.8	1.1	3.7	-0.5	-4.2	.	.
CCN(CC(=O)Nc1cc(Cl)ccc1C)C(=O)c1cc([N+](=O)[O-])ccc1N1CCOCC1	1.8	1.8	-7.3	2.7	-1.4	79.7*	-0.4	.
Cc1ccc2nc(/C(C#N)=C\c3cc(O)ccc3[N+](=O)[O-])[nH]c2c1	7.4	-13.9	-11.8	-3.8	0.8	-1.7	.	.
OCCNc1nc(-c2ccccc2)c2cc(Br)ccc2n1	-2.3	-7.9	-13.6	-5.2	-2.1	-3.9	.	.
CN(Cc1ccc(OC(F)F)cc1)C(=O)c1ccccc1Sc1ccccc1C#N	0.7	8.4	2.8	-6.3	-1.8	0.9	.	.
SMILES	H9c2 protect	H9c2 TAG inh	PfGluPho inh	APOBEC3G inh	NadD block	APOBEC3A inh	A3A conf	UDG ctr A3A
Cn1nnnc1SCC(=O)Nc1ccc(Br)cc1Cl	20.8	.	1.8	14.9	3.5	49.7*	49.0*	-1.1
CCN(CC)CCC(=O)Nc1cccc2c1C(=O)c1ccccc1C2=O	2.1	93.1*	14.3	14.9	-7.4	29.1	.	.
COc1cc(/C=C2/C(=N)N3N=C(C(C)C)SC3=NC2=O)ccc1OS(=O)(=O)c1ccccc1	1.1	.	-9.5	10.5	5.0	-5.7	.	.
Cc1cc(C(=O)N/N=C/c2cc(Br)c(Br)o2)n[nH]1	-4.7	.	1.3	15.6	-0.5	58.0*	36.6*	-0.2
CC[n+]1c(C)n(-c2ccccc2)c2ccc(C(=O)OC)cc21	-2.4	-12.1	-3.8	12.2	-0.3	43.6*	40.2*	-2.7
O=C(NCC1COc2ccccc2O1)c1cc(S(=O)(=O)N2CCOCC2)c(Cl)cc1Cl (stereo not drawn)	-1.8	-4.4	-14.9	4.3	-0.1	41.9*	0.5	.
CCCCN(CCCC)CP(=O)(c1ccccc1)c1ccccc1	11.8	4.7	-15.6	0.4	-2.3	1.1	.	.
C[N+]1(CC(=O)OCCCC2CCCCC2)CCCC1	-7.2	-7.3	-9.8	15.1	3.0	69.4*	76.5*	-1.3
CCCn1c(/C=C/c2ccco2)nc2ccccc21	-8.0	.	32.4	3.5	23.2	4.2	.	.
COc1cc(NC(=S)Nc2ccccn2)c(OC)cc1Cl	-0.5	-8.8	4.8	-1.1	6.3	-0.5	.	.
CCC1Nc2ncnc(N3CCc4ccccc4C3)c2N(Cc2ccc(Cl)cc2)C1=O (stereo not drawn)	-0.2	4.5	7.8	-3.2	26.7	-4.6	.	.
O=C(C[C@H]1C/C=C/CC[C@H](Cc2ccc(F)cc2)C(=O)O[C@H](c2ccccc2)CNC1=O)NCCO	-2.7	6.0	13.1	-4.1	-1.5	-5.4	.	.
c1ccc(Sc2cccc3ccccc23)c(CNC2=NCCN2)c1	-10.9	.	-2.6	18.2	15.6	58.4*	75.4*	2.5
CC(C)(C)C1CCC(OC(=O)C[N+]2(C)CCCC2)CC1 (stereo not drawn)	7.0	12.3	19.1	14.5	7.7	46.6*	79.0*	2.3
O=C1/C(=C/c2ccsc2)N2CCC1CC2	3.1	9.6	-11.4	-0.8	-7.0	0.6	.	.
CC(=O)Nc1ccc(-c2ccccc2)s1	0.0	11.3	-10.0	17.0	-1.9	44.5*	44.6*	0.0
C/C(=N\NC(=O)CN1CCCCC1)c1ccccc1O	4.8	.	-29.7	10.6	-3.1	40.5*	20.4	.
O=C(Cc1cccs1)NNC(=S)NCc1ccco1	-7.7	-5.6	-0.1	-6.9	-1.7	77.9*	-3.6	-3.1
CS(=O)(=O)c1[nH]nc(-c2ccccc2)c1C#N	4.3	-26.6	-11.8	-7.4	-4.4	-2.9	.	.
